We go through nine molecules from PubChem BioAssay (NCI).

Compounds without any hit were thinned out: in the full panel of roughly 79,000, 15% have a hit. A number with no mark means an inactive call. Active and inactive are the calls of the source. Cut-off read from the data, not from the text of the source: active = growth inhibition above about 70%; inactive = the rest.

The nature of experiment [1]: NCI Yeast Anticancer Drug Screen. Data for the rad50 strain (AID 155).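 Note: 0% = growth of vehicle-only cultures of the same strain.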 To be noted: S. cerevisiae rad50 strain growth inhibition, hits give high values. In a few lines:
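Genetically altered yeast (DNA repair pathway); compound treatment; growth inhibition vs vehicle ctrl.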

Experiment [2] is described as follows: NCI Yeast Anticancer Drug Screen. Data for the mec2-1 strain (AID 157). The conditions noted are these: S. cerevisiae mec2-1 strain, hits give high values. In a few lines:
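Compounds were applied to mec2-1 yeast cells. Their growth was then compared with that of vehicle-treated cultures to give growth inhibition.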

Experiment [3] can be described thus: NCI Yeast Anticancer Drug Screen. Data for the sgs1 mgt1 strain (AID 161).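 Note: 0% = growth of cultures given vehicle only.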 The conditions noted are these: S. cerevisiae sgs1 mgt1 strain, hits give high values. In short, it runs like this: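 This yeast growth screen uses a strain with defined DNA-repair lesions; compound-treated growth is compared with vehicle-treated growth.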
The nature of experiment [4]: NCI Yeast Anticancer Drug Screen. Data for the cln2 rad14 strain (AID 165).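 Note: 0% = growth equal to vehicle treated cultures.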 To be noted: S. cerevisiae cln2 rad14 strain, hits give high values. In short, it runs like this:
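Strain: cln2 rad14 yeast, altered in cell cycle control and DNA damage repair. Read-out: growth inhibition vs vehicle.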

Experiment [5] is described as follows: NCI Yeast Anticancer Drug Screen. Data for the bub3 strain (AID 167). The conditions noted are these: S. cerevisiae bub3 mutant strain, hits give high values. In a few lines: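 Yeast carrying a defined mutation is treated with each compound, and growth is compared with that of vehicle-exposed cells to give inhibition.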
Experiment [6] is described as follows: NCI Yeast Anticancer Drug Screen. Data for the mlh1 rad18 strain (AID 175). The conditions noted are these: S. cerevisiae mlh1 rad18 strain growth inhibition, hits give high values. In a few lines: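 A repair-deficient yeast strain is exposed to test compound, and growth is scored relative to vehicle-treated controls.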
Setting [7] is: at 5.0 µM (retest, dose inferred, filed as 0.5).
Where [8] appears, read: at 50.0 µM (retest, dose inferred, filed as 5.0).

Turning to `COc1ccc2oc(-c3ccc(OC)c(OC)c3OC)cc(=O)c2c1`, the growth inhibition is -34% in experiment [1] (setting [7]); -26% in experiment [1] (setting [8]); 15.7% in experiment [1] (at 50.0 µM); -47% in experiment [2] (setting [7]); -12% in experiment [2] (setting [8]); 22% in experiment [2] (at 50.0 µM). Moreover, the growth inhibition was -11% in experiment [3] (setting [7]); 50% in experiment [3] (setting [8]); 70% (active) in experiment [3] (at 50.0 µM); -14% in experiment [4] (setting [7]); 9% in experiment [4] (setting [8]); -4.55% in experiment [4] (at 50.0 µM). Also, the growth inhibition is -15% in experiment [5] (setting [7]); 48% in experiment [5] (setting [8]); 51.2% in experiment [5] (at 50.0 µM); -39% in experiment [6] (setting [7]); -7% in experiment [6] (setting [8]); 4.8% in experiment [6] (at 50.0 µM).

`CS(=O)(=O)OCCN(CCOS(C)(=O)=O)c1ccc(C=Nc2cc(Cl)c(O)c(Cl)c2)c(Cl)c1`: the growth inhibition is -1% in experiment [1] (setting [7]); 28% in experiment [1] (setting [8]); 46.6% in experiment [1] (at 50.0 µM); 42% in experiment [2] (setting [7]); 4% in experiment [2] (setting [8]); -5% in experiment [2] (at 50.0 µM). For the same molecule, the growth inhibition in experiment [3] (setting [7]) was -1%; in experiment [3] (setting [8]), 32%; in experiment [3] (at 50.0 µM) it was 38.5%; in experiment [4] (setting [7]), 0%; in experiment [4] (setting [8]) it was 3%; in experiment [4] (at 50.0 µM) it was -23.1%. Further, the growth inhibition in experiment [5] (setting [7]) was -1%; in experiment [5] (setting [8]), -1%; in experiment [5] (at 50.0 µM), 1.25%; in experiment [6] (setting [7]), 9%; in experiment [6] (setting [8]), 57%; in experiment [6] (at 50.0 µM) it was 86% (active).

Turning to `FC(F)(F)c1ccc(-c2ccc(OCCN3CCCC3)cc2)cc1`, the growth inhibition was 30% in experiment [1] (setting [7]); 50% in experiment [1] (setting [8]); 98.6% (active) in experiment [1] (at 50.0 µM); 13% in experiment [2] (setting [7]); 50% in experiment [2] (setting [8]); 99.5% (active) in experiment [2] (at 50.0 µM). Also, the growth inhibition in experiment [3] (setting [7]) was 25%; in experiment [3] (setting [8]), 88% (active); in experiment [3] (at 50.0 µM), 99.4% (active); in experiment [4] (setting [7]) it was 28%; in experiment [4] (setting [8]), 40%; in experiment [4] (at 50.0 µM), 99.1% (active). Also, the growth inhibition in experiment [5] (setting [7]) is 26%; in experiment [5] (setting [8]), 62%; in experiment [5] (at 50.0 µM), 99.4% (active); in experiment [6] (setting [7]), 29%; in experiment [6] (setting [8]) it was 68%; in experiment [6] (at 50.0 µM), 99.3% (active).

As to `CC(C)(C)Oc1ccc(CC(NC(=O)OCC2c3ccccc3-c3ccccc32)C(=O)O)cc1` (configuration not stated), the growth inhibition was 9% in experiment [1] (setting [7]); 95% (active) in experiment [1] (setting [8]); 90.6% (active) in experiment [1] (at 50.0 µM); -11% in experiment [2] (setting [7]); 97% (active) in experiment [2] (setting [8]); 93.2% (active) in experiment [2] (at 50.0 µM). Besides, the growth inhibition was -9% in experiment [3] (setting [7]); 98% (active) in experiment [3] (setting [8]); 90.5% (active) in experiment [3] (at 50.0 µM); 33% in experiment [4] (setting [7]); 96% (active) in experiment [4] (setting [8]); 91.7% (active) in experiment [4] (at 50.0 µM). The growth inhibition in experiment [5] (setting [7]) was -7%; in experiment [5] (setting [8]) it was 97% (active); in experiment [5] (at 50.0 µM), 89.2% (active); in experiment [6] (setting [7]), -3%; in experiment [6] (setting [8]), 96% (active); in experiment [6] (at 50.0 µM), 90.3% (active).

Turning to `COc1ccc(C2=C(Cl)C(=O)N(c3ccc(Cl)cc3)C(=O)C2(Cl)Cl)cc1`, the growth inhibition was 12% in experiment [1] (setting [7]); 95% (active) in experiment [1] (setting [8]); 93.2% (active) in experiment [1] (at 50.0 µM); 3% in experiment [2] (setting [7]); 97% (active) in experiment [2] (setting [8]); 98.2% (active) in experiment [2] (at 50.0 µM). The growth inhibition is 13% in experiment [3] (setting [7]); 96% (active) in experiment [3] (setting [8]); 97.1% (active) in experiment [3] (at 50.0 µM); -10% in experiment [4] (setting [7]); 91% (active) in experiment [4] (setting [8]); 63% in experiment [4] (at 50.0 µM). Besides, the growth inhibition is -3% in experiment [5] (setting [7]); 95% (active) in experiment [5] (setting [8]); 93.2% (active) in experiment [5] (at 50.0 µM); 9% in experiment [6] (setting [7]); 94% (active) in experiment [6] (setting [8]); 96% (active) in experiment [6] (at 50.0 µM).

For the molecule `Cc1ccc(N=Nc2c(C)c(C#N)c(=S)n(C3OC(CO)C(O)C(O)C3O)c2-c2ccccc2)cc1` (configuration not stated), the growth inhibition in experiment [1] (setting [7]) was -8%; in experiment [1] (setting [8]), -2%; in experiment [1] (at 50.0 µM) it was 35%; in experiment [2] (setting [7]), -5%; in experiment [2] (setting [8]), 2%; in experiment [2] (at 50.0 µM) it was 50.5%. Also, the growth inhibition in experiment [3] (setting [7]) was -1%; in experiment [3] (setting [8]), 12%; in experiment [3] (at 50.0 µM), 65.2%; in experiment [4] (setting [7]) it was 12%; in experiment [4] (setting [8]), 15%; in experiment [4] (at 50.0 µM) it was 46%. Further, the growth inhibition is -4% in experiment [5] (setting [7]); -10% in experiment [5] (setting [8]); 42% in experiment [5] (at 50.0 µM); -17% in experiment [6] (setting [7]); 21% in experiment [6] (setting [8]); 68.8% in experiment [6] (at 50.0 µM).

With `O=c1c2ccccc2ncn1Cc1ccccc1[N+](=O)[O-]`, the growth inhibition in experiment [1] (setting [7]) is -2%; in experiment [1] (setting [8]), 14%; in experiment [1] (at 50.0 µM), -31.8%; in experiment [2] (setting [7]), -2%; in experiment [2] (setting [8]), 7%; in experiment [2] (at 50.0 µM), -9.1%. Moreover, the growth inhibition was 0% in experiment [3] (setting [7]); 23% in experiment [3] (setting [8]); -7% in experiment [3] (at 50.0 µM); -11% in experiment [4] (setting [7]); -17% in experiment [4] (setting [8]); 73.3% (active) in experiment [4] (at 50.0 µM). For the same molecule, the growth inhibition in experiment [5] (setting [7]) is -1%; in experiment [5] (setting [8]) it was 42%; in experiment [5] (at 50.0 µM) it was 26.2%; in experiment [6] (setting [7]), 0%; in experiment [6] (setting [8]) it was 18%; in experiment [6] (at 50.0 µM), -6.15%.

Take `OCCSC(=S)Nc1ccc(Cl)c(Cl)c1`: the growth inhibition in experiment [1] (setting [7]) is 47%; in experiment [1] (setting [8]), 99% (active); in experiment [1] (at 50.0 µM) it was 99.6% (active); in experiment [2] (setting [7]), 10%; in experiment [2] (setting [8]), 100% (active); in experiment [2] (at 50.0 µM) it was 99.7% (active). The growth inhibition in experiment [3] (setting [7]) is 78% (active); in experiment [3] (setting [8]), 100% (active); in experiment [3] (at 50.0 µM), 99.8% (active); in experiment [4] (setting [7]), 0%; in experiment [4] (setting [8]), 99% (active); in experiment [4] (at 50.0 µM), 99.5% (active). For the same molecule, the growth inhibition in experiment [5] (setting [7]) is 44%; in experiment [5] (setting [8]), 99% (active); in experiment [5] (at 50.0 µM), 99.8% (active); in experiment [6] (setting [7]), 85% (active); in experiment [6] (setting [8]) it was 99% (active); in experiment [6] (at 50.0 µM) it was 99.5% (active).

For `CC(=O)Oc1c2ccccc2c(C)c2c1ccc1ccccc12`, the growth inhibition is 65% in experiment [1] (setting [7]); 93% (active) in experiment [1] (setting [8]); 96% (active) in experiment [1] (at 50.0 µM); 84% (active) in experiment [2] (setting [7]); 92% (active) in experiment [2] (setting [8]); 95% (active) in experiment [2] (at 50.0 µM). The growth inhibition is 89% (active) in experiment [3] (setting [7]); 93% (active) in experiment [3] (setting [8]); 96% (active) in experiment [3] (at 50.0 µM); 49% in experiment [4] (setting [7]); 92% (active) in experiment [4] (setting [8]); 94.2% (active) in experiment [4] (at 50.0 µM). Besides, the growth inhibition in experiment [5] (setting [7]) was 37%; in experiment [5] (setting [8]), 93% (active); in experiment [5] (at 50.0 µM), 96.7% (active); in experiment [6] (setting [7]), 91% (active); in experiment [6] (setting [8]) it was 90% (active); in experiment [6] (at 50.0 µM), 91.8% (active).
